# Data reported in PubChem BioAssay (Tox21).
# Several values for one entry are separate records, joined by “and”; a condition that tells them apart may be missing. Identical values can stand only once. Inconclusive results are not listed. Entries that show only a call come without a potency. More than one record can exist for a structure, and the calls need not agree. Activity calls are given as the source filed them. Unless noted, calls follow the shape of the full dose curve.
# Experiments:
# [1] = Nuclear factor erythroid 2-related factor 2/antioxidant responsive element (Nrf2/ARE) small molecule agonists: qHTS cell viability counter screen in human keratinocytes (AID 1919968; active = well fitted curve in the direction sought with a large enough effect in the repeat runs; an effect the other way counts as inactive or inconclusive; also: nearly all actives have a fitted effect of over 55% in size; also: potency is read from the fitted curve at half-maximal effect)
# How it was run: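 Viability counter-screen: KeratinoSens reporter cells, DMSO-delivered compounds, 23 h at 37 C, CellTiter-Fluor fluorescence.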
# [2] = molecular target: KiSS-1 receptor (Homo sapiens) (UniProt Q969F8); assay: Human kisspeptin (KISS1R) small molecule agonists, calcium flux assay in KISS1R-HEK293 cells (AID 1920064; active = well fitted curve in the direction sought with a large enough effect in the repeat runs; an effect the other way counts as inactive or inconclusive)
# KiSS-1 receptor (Homo sapiens), sequence (Q969F8 whole entry, looked up): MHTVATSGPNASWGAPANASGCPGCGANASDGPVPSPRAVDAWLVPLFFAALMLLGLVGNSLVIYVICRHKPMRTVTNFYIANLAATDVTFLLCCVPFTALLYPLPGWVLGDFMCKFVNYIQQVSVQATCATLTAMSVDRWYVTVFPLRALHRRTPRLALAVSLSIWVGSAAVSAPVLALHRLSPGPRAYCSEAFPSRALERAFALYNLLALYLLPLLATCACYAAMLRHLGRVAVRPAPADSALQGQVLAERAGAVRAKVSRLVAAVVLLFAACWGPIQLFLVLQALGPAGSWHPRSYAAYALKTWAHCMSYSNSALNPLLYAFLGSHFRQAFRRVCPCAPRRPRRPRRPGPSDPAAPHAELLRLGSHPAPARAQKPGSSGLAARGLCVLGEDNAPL
# How it was run: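 Intracellular calcium mobilization in KISS1R-HEK293 cells was recorded by fluorescence (Ex/Em 480/540) for 3 min following compound addition to cells pre-loaded 1 h with calcium dye.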
# [3] = G protein-coupled receptor (GPCR) small molecule agonists, calcium flux assay: HEK293 wild type cell line counter screen (AID 1920065)
# How it was run: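 In this agonist-mode screen, ATP is the positive control and DMSO the vehicle. Cells grow 18 h before a 1 h dye incubation at 37 C; signal is taken at Ex/Em 480/540 over 3 min.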
# [4] = p53 small molecule agonists, cell-based qHTS assay with rat liver microsomes (AID 1963578)
# How it was run: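 Quantitative HTS of the Tox21 10K library: p53RE-bla cells, rat liver microsomes plus NADPH at 0.5 mg/mL final each, 16 h at 37 C, beta-lactamase fluorescence detection.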
# [5] = p53 small molecule agonists, cell-based qHTS assay with human liver microsomes: qHTS cell viability counter screen (AID 1963579); also: nearly all actives have a fitted effect of over 45% in size
# How it was run: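 Viability of p53RE-bla cells is measured as CellTiter-Glo luminescence following a 16 h, 37 C incubation with compound, liver microsomes from human donors and NADPH.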
# [6] = p53 small molecule agonists, cell-based qHTS assay with rat liver microsomes: qHTS cell viability counter screen (AID 1963580); also: nearly all actives have a fitted effect of over 45% in size; also: potency is read from the fitted curve at half-maximal effect
# How it was run: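 p53RE-bla HCT-116 cells were exposed 16 h at 37 C to compounds with rat liver microsomes (0.5 mg/mL) and NADPH (0.5 mg/mL). Viability was measured in the same wells as ATP content by CellTiter-Glo luminescence.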
# [7] = p53 small molecule agonists, cell-based qHTS assay: qHTS cell viability counter screen (AID 1963581); also: nearly all actives have a fitted effect of over 45% in size
# How it was run: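 Compounds are pinned onto HCT-116 p53RE-bla cells and left 16 h at 37 C. Following the reporter FRET read, ATP is quantified by CellTiter-Glo luminescence after 30 min at room temperature.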
# [8] = p53 small molecule agonists, cell-based qHTS assay (AID 1963582; active = well fitted activation curve with a large enough effect in the signal ratio in the repeat runs, not every such curve was filed as active; the % refers to the signal ratio)
# How it was run: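 Agonist activity was scored from beta-lactamase FRET fluorescence in p53RE-bla cells treated 16 h at 37 C with compounds in DMSO, substrate incubation being 2 h at room temperature.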
# [9] = molecular target: 5-hydroxytryptamine receptor 2A (Homo sapiens) (UniProt P28223); assay: 5-hydroxytryptamine receptor 2A (HTR2A) small molecule antagonists, cell-based qHTS assay (AID 1963586); also: nearly all actives have a fitted effect of over 45% in size
# 5-hydroxytryptamine receptor 2A (Homo sapiens), sequence (P28223 whole entry, looked up): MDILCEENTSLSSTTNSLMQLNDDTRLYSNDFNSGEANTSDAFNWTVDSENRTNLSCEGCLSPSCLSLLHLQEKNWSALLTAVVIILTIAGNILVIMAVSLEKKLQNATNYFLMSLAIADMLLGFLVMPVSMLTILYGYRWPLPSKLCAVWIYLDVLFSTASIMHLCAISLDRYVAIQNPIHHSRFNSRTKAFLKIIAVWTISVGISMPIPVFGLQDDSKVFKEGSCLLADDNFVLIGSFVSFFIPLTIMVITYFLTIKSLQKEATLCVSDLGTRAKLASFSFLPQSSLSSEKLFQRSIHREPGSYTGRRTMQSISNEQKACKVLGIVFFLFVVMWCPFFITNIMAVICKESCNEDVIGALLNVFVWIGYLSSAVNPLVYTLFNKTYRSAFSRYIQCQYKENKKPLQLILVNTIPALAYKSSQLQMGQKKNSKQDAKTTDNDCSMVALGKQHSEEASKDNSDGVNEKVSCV
# How it was run: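 Antagonist-mode intracellular calcium assay: DOI (4 nM) added after 5 min compound pre-incubation at room temperature to dye-loaded HTR2A-CHO cells. Fluorescence followed for 3 min, sampled every second.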
# [10] = molecular target: 5-hydroxytryptamine receptor 2A (Homo sapiens) (UniProt P28223); assay: 5-hydroxytryptamine receptor 2A (HTR2A) small molecule agonists, cell-based qHTS assay (AID 1963587); also: nearly all actives have a fitted effect of over 30% in size
# How it was run: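 CHO cells stably expressing human HTR2A, plated 18 h, loaded with calcium dye 1 h at 37 C. Agonist mode: compounds added and intracellular calcium fluorescence recorded kinetically for 2 min at 1 sec intervals.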
# [11] = molecular target: Muscarinic acetylcholine receptor M1 (Homo sapiens) (UniProt P11229); assay: Cholinergic receptor muscarinic 1 (CHRM1) small molecule antagonists, cell-based qHTS assay (AID 1963588); also: nearly all actives have a fitted effect of over 40% in size; also: potency is read from the fitted curve at half-maximal effect
# Muscarinic acetylcholine receptor M1 (Homo sapiens), sequence (P11229 whole entry, looked up): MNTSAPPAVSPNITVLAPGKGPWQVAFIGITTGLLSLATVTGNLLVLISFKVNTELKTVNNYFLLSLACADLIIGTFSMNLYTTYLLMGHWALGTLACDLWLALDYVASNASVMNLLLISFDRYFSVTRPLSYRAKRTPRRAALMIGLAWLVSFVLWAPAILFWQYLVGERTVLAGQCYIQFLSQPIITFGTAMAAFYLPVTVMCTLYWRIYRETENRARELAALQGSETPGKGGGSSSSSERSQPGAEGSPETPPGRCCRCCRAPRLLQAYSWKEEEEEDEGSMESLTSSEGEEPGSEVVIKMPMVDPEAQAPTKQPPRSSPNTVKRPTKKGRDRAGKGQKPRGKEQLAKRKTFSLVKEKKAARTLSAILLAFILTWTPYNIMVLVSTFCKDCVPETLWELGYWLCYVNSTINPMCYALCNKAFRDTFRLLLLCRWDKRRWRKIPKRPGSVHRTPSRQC
# How it was run: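 CHRM1-CHO calcium-flux assay, antagonist mode. Cells were seeded 18 h, dye-loaded 1 h at 37 C and given compound for 5 min at RT, then acetylcholine was added at 50nM. FDSS fluorescence was read 3 min; 15 concentrations, three runs.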
# [12] = molecular target: Muscarinic acetylcholine receptor M1 (Homo sapiens) (UniProt P11229); assay: Cholinergic receptor muscarinic 1 (CHRM1) small molecule agonists, cell-based qHTS assay (AID 1963589); also: nearly all actives have a fitted effect of over 35% in size
# How it was run: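 Stable CHRM1-CHO cells (human receptor) were incubated 18 h, dye-loaded for 1 h at 37 C and exposed to test compounds for agonist activity, with calcium-dependent fluorescence followed kinetically.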
# [13] = cAMP Responsive Elements (CRE) small molecule agonists, cell-based qHTS assay (AID 1963590)
# How it was run: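 FRET-based beta-lactamase readout (LiveBLAzer B/G, 2 h RT) quantified CRE activation in HEK 293T CRE-bla cells after 3 h treatment with DMSO-dissolved compounds.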
# [14] = cAMP Responsive Elements (CRE) small molecule antagonists, cell-based qHTS assay (AID 1963591; active = well fitted inhibition curve with a large enough effect in the signal ratio in the repeat runs, not every such curve was filed as active; the % refers to the signal ratio; also: potency is read from the fitted curve at half-maximal effect)
# How it was run: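 qHTS in CRE-bla HEK 293T cells: compound in DMSO, then 0.25 uM NKH477 (final), 3 h at 37 °C/5% CO2; beta-lactamase FRET read-out after 2 h substrate incubation.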
# [15] = molecular target: Beta-2 adrenergic receptor (Homo sapiens) (UniProt P07550); assay: Adrenergic beta2 receptor (ADRB2) small molecule antagonists, cell-based qHTS assay (AID 1963592); also: nearly all actives have a fitted effect of over 50% in size; also: potency is read from the fitted curve at half-maximal effect
# Beta-2 adrenergic receptor (Homo sapiens), sequence (P07550 whole entry, looked up): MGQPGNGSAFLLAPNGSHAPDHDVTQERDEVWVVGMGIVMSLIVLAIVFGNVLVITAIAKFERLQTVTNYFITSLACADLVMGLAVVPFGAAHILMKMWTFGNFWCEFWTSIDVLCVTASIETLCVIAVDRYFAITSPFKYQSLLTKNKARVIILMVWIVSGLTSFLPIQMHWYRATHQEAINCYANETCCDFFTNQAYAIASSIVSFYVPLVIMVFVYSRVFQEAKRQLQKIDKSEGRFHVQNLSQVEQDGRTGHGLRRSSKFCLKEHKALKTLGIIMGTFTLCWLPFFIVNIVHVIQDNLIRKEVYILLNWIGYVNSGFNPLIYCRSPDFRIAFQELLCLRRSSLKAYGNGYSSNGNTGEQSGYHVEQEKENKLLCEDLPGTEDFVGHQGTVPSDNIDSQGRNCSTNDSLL
# How it was run: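 Cells (CHO, stable ADRB2 overexpression) incubated 18-20hr at 37C; compounds added from DMSO; agonist mix (1nM isoproterenol, 100uM IBMX, 25uM Ro-20-1724) added; 0.5hr RT; d2-cAMP and anti-cAMP-cryptate added; 1hr RT; 665/615 nm read.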
# [16] = molecular target: Beta-2 adrenergic receptor (Homo sapiens) (UniProt P07550); assay: Adrenergic beta2 receptor (ADRB2) small molecule agonists, cell-based qHTS assay (AID 1963593);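 also: CHO cells stably overexpressing human ADRB2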
# How it was run: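 CHO cells stably over-expressing ADRB2 were plated overnight at 37C, then dosed with compounds plus a stimulation mix containing 100uM IBMX and 25uM Ro-20-1724 for 0.5hr at room temperature. cAMP was measured by HTRF competition, 1hr.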
# [17] = molecular target: D(2) dopamine receptor (Homo sapiens) (UniProt P14416); assay: Dopamine D2 receptor (DRD2) small molecule agonists, cell-based qHTS assay (AID 1963594); also: nearly all actives have a fitted effect of over 35% in size
# D(2) dopamine receptor (Homo sapiens), sequence (P14416 whole entry, looked up): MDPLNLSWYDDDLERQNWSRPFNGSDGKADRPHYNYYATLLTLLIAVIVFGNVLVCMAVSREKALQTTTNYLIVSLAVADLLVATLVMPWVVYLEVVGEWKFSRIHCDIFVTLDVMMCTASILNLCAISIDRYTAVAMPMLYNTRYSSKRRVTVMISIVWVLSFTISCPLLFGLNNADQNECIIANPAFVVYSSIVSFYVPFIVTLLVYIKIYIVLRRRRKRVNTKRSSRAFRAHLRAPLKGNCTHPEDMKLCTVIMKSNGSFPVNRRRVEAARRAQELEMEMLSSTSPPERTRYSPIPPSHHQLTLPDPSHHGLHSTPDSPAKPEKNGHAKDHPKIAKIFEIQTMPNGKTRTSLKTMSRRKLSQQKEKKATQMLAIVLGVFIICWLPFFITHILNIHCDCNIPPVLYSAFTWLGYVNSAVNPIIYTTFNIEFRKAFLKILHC
# How it was run: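 HEK293 cells stably expressing human DRD2, pre-treated with PDE inhibitor Ro20-1724 (0.1 mM final) and compound 10 min at room temperature, then stimulated with NKH477 (200nM […]) for 30 min. cAMP read by HTRF (665/620 nm).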
# [18] = molecular target: D(2) dopamine receptor (Homo sapiens) (UniProt P14416); assay: Dopamine D2 receptor (DRD2) small molecule antagonists, cell-based qHTS assay (AID 1963595; active = well fitted inhibition curve with a large enough effect in the signal ratio in the repeat runs, with a control signal flat; the % refers to the signal ratio; also: potency is read from the fitted curve at half-maximal effect)
# How it was run: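 Cells were plated and grown for 24 h at 37 °C. Ro20-1724 (0.1 mM final) went in first, then compound for 10 min. NKH477 (200 nM) with quinpirole (12 nM) followed for 30 min at RT, then HTRF detection reagents for 1 h.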
# [19] = molecular target: Gonadotropin-releasing hormone receptor (Homo sapiens) (UniProt P30968); assay: Human gonadotropin-releasing hormone receptor (GnRHR) small molecule agonists, calcium flux assay in GnRHR-HEK293 cells (AID 1920063); also: nearly all actives have a fitted effect of over 35% in size
# Gonadotropin-releasing hormone receptor (Homo sapiens), sequence (P30968 whole entry, looked up): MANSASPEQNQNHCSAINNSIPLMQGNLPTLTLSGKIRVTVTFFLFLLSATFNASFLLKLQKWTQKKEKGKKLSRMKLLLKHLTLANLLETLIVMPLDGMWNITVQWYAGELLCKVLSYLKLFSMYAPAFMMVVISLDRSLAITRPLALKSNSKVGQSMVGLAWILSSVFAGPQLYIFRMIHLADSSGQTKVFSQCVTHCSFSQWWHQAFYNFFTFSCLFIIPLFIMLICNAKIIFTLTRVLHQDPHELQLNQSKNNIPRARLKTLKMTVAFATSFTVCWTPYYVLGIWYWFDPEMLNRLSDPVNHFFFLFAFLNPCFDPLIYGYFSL
# How it was run: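 Tox21-format agonist screen using human GnRHR-expressing HEK293 cells and a fluorescent calcium dye; kinetic 3-min fluorescence reading after compound addition, 15-point concentration series run in triplicate.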
# [20] = p53 small molecule agonists, cell-based qHTS assay with human liver microsomes (AID 1963577);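 also: p53 response element beta-lactamase reporter cells with liver microsomes plus NADPH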
# How it was run: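 HLM-supplemented p53RE-bla reporter assay: 16 h compound exposure at 37 C, microsomes and NADPH each 0.5 mg/mL final, read by fluorescence intensity.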
SMILES,Potency [1],Potency [2],Potency [3],Potency [4],Potency [5],Potency [6],Potency [7],Potency [8],Potency [9],Potency [10],Potency [11],Potency [12],Potency [13],Potency [14],Potency [15],Potency [16],Potency [17],Potency [18],Potency [19],Potency [20]
O=Cc1ccc(CO)o1,inactive,inactive,inactive,inactive,inactive,inactive,inactive,inactive,inactive,inactive,inactive,inactive,inactive,inactive,inactive,inactive,inactive,inactive,,
O=c1c(O)c(-c2ccc(O)c(O)c2)oc2cc(O)cc(O)c12,inactive,inactive,inactive,inactive,inactive,inactive,inactive,inactive,inactive,inactive,inactive,inactive,,inactive,inactive,,inactive,inactive,inactive,inactive
COc1cc([C@@H]2c3cc4c(cc3[C@H](O)[C@H]3COC(=O)[C@H]23)OCO4)cc(OC)c1OC,inactive,inactive,inactive,inactive,,inactive,,inactive,,,,,,,inactive,inactive,inactive,inactive,,inactive
Oc1ccc(Cl)cc1Cc1cc(Cl)ccc1O,27.8 µM (active) and 61.1 µM (active),inactive,inactive,,,41.5 µM (active) and inactive,,,inactive,inactive,inactive,inactive,,49.4 µM (active),48.6 µM (active),,inactive,inactive,,
c1ccc2[nH]cnc2c1,inactive,inactive,,inactive,inactive,inactive,inactive,inactive,inactive,inactive,inactive,inactive,inactive,inactive,,inactive,inactive,inactive,,inactive
COCc1c(C(C)C)nc(C(C)C)c(/C=C/[C@@H](O)C[C@@H](O)CC(=O)O)c1-c1ccc(F)cc1,inactive,,inactive,inactive,inactive,inactive,inactive,,,,,,,,inactive,inactive,inactive,inactive,,inactive
c1ccc2[nH]c(-c3cscn3)nc2c1,inactive,inactive,inactive,,inactive,,inactive,,,,,,inactive,inactive,inactive,inactive,inactive,inactive,,
CCCCC1C(=O)N(c2ccccc2)N(c2ccccc2)C1=O,inactive,inactive,inactive,inactive,inactive,inactive,inactive,inactive,,,,,inactive,inactive,,inactive,inactive,inactive,inactive,inactive
CC(=O)Nc1c(I)c(NC(C)=O)c(I)c(C(=O)O)c1I,inactive,inactive,inactive,,inactive,inactive,inactive,,,,,,,inactive,inactive,,inactive,,,
Oc1ccc2ccccc2c1N=Nc1ccccc1,inactive,,inactive,inactive,inactive,inactive,inactive,inactive,inactive,inactive,472 nM (active) and inactive,inactive,,inactive,inactive,,inactive,inactive,,inactive
C=C(CC(=O)O)C(=O)O,inactive,,inactive,inactive,inactive,inactive,inactive,inactive,inactive,inactive,inactive,inactive,inactive,inactive,inactive,inactive,inactive,inactive,,
CNC[C@H](O)c1cccc(O)c1,inactive,inactive,inactive,inactive,inactive,inactive,inactive,inactive,inactive,inactive,,inactive,,inactive,inactive,,inactive,61.1 µM (active) and 29.8 µM (active),inactive,inactive
CC(C)NCC(O)c1ccc(O)c(O)c1 (configuration not stated),inactive,inactive,inactive,,inactive,inactive,inactive,,,,,,,inactive,,,inactive,303 nM (active) and 969 nM (active) and 596 nM (active),,
C=C(C)C(=O)OCCC[Si](OC)(OC)OC,inactive,inactive,inactive,inactive,inactive,inactive,inactive,inactive,inactive,inactive,inactive,inactive,inactive,inactive,,,inactive,inactive,,
CC(=O)C(=O)O,inactive,inactive,inactive,inactive,inactive,inactive,inactive,inactive,inactive,inactive,inactive,,inactive,inactive,inactive,inactive,inactive,inactive,,
CC1=C(C)S(=O)(=O)CCS1(=O)=O,inactive,,inactive,inactive,inactive,inactive,inactive,inactive,inactive,inactive,inactive,inactive,inactive,inactive,,,inactive,inactive,,inactive
C=C(C)CC(C)(C)C,inactive,inactive,inactive,inactive,inactive,inactive,inactive,inactive,inactive,inactive,inactive,inactive,inactive,,inactive,inactive,inactive,inactive,,
Cc1cc(=O)[nH]c(=S)[nH]1,inactive,inactive,inactive,inactive,inactive,inactive,inactive,inactive,inactive,inactive,inactive,inactive,inactive,inactive,inactive,inactive,inactive,inactive,inactive,inactive
